# Data reported in PubChem BioAssay AID2284356 (EPA ToxCast).
# Inconclusive results are not listed. Calls of active or inactive are those of the source. The calls were made as follows: active = hit-call score of the fitted dose curve at least 0.9, where 1 is the maximum; inconclusive = response in the unintended direction; inactive = score below 0.9.
# Target: zebrafish Estrogen Receptor (ER1), esr1 (gene 259252) (UniProt P57717)
# Assay: ATG_zfER1_EcoTox2: Attagene TRANS-FACTORIAL EcoTox-2 HepG2 Assay for zebrafish Estrogen Receptor (ER1)
# Protocol: ATG_EcoTox2 is a cell-based, multiplexed assay created by modifying the existing Attagene TRANS-FACTORIAL system to include a panel of nuclear receptors from some or all the following species: human (Homo sapiens), african clawed frog (Xenopus laevis), rainbow trout (Oncorhynchus mykiss), japanese medaka (Oryzias latipes), and zebrafish (Danio rerio). The ECOTOX2-FACTORIAL format uses HepG2, a human liver cell line, with measurements taken at 24 hours after chemical dosing in a 24-well plate. ATG_zfER1_EcoTox2 is one of 29 assay components calculated in the ATG_EcoTox2 assay. It is designed to make measurements of mRNA induction, a form of inducible reporter, as detected with fluorescence intensity signals by Reverse transcription polymerase chain reaction (RT-PCR) and Capillary electrophoresis technology.The assay endpoint ATG_zfER1_EcoTox2 was analyzed in the positive analysis fitting direction relative to DMSO as the negative control and baseline of activity. Using a type of inducible reporter, measures of mRNA for gain-of-signal activity can be used to understand the reporter gene at the transcription factor-level as they relate to the gene ER. Furthermore, this assay endpoint can be referred to as a primary readout, because this assay has produced multiple assay endpoints where this one serves a reporter gene function. […]
# Sequence of zebrafish Estrogen Receptor (ER1), esr1 (gene 259252) (P57717 whole entry, looked up): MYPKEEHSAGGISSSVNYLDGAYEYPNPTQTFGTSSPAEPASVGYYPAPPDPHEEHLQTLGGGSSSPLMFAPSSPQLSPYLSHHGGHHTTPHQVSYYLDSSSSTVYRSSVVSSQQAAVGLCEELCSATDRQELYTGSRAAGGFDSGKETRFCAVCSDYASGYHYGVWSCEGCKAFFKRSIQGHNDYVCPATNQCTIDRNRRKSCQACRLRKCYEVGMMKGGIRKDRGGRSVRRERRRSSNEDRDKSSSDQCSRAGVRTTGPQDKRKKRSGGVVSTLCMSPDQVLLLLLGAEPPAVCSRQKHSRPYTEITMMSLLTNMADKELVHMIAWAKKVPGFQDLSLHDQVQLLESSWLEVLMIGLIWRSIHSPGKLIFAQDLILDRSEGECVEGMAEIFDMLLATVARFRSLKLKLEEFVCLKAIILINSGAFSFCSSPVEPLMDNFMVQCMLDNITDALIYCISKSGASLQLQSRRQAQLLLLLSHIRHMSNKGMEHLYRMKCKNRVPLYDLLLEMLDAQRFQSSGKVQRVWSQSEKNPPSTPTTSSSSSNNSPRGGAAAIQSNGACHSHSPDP
compound,measurement,value
O=S(=O)(O)C(F)(F)C(F)(F)C(F)(F)C(F)(F)C(F)(F)C(F)(F)F,outcome,inactive
